The values that follow come from the supplement of paper PMC11732987, “Enantioselective OTUD7B fragment discovery through chemoproteomics screening and high-throughput optimisation” (Communications Chemistry, 2025).

Structures are written as SMILES. Values without a mark were called inactive.

Holding throughout (assay): log2 ratio of Biotin-Ahx-Ub-VS probe labelling (fragment/DMSO); higher = less target engagement (more negative = stronger competition), active = hit call of the paper (q ≤ 0.05, log2 ratio ≤ -1)
Holding throughout (settings): compound concentration: 200 uM; treatment time: 3 h

The target of one assay is T1, USP19 (UniProt O94966).
T1 sequence (whole entry): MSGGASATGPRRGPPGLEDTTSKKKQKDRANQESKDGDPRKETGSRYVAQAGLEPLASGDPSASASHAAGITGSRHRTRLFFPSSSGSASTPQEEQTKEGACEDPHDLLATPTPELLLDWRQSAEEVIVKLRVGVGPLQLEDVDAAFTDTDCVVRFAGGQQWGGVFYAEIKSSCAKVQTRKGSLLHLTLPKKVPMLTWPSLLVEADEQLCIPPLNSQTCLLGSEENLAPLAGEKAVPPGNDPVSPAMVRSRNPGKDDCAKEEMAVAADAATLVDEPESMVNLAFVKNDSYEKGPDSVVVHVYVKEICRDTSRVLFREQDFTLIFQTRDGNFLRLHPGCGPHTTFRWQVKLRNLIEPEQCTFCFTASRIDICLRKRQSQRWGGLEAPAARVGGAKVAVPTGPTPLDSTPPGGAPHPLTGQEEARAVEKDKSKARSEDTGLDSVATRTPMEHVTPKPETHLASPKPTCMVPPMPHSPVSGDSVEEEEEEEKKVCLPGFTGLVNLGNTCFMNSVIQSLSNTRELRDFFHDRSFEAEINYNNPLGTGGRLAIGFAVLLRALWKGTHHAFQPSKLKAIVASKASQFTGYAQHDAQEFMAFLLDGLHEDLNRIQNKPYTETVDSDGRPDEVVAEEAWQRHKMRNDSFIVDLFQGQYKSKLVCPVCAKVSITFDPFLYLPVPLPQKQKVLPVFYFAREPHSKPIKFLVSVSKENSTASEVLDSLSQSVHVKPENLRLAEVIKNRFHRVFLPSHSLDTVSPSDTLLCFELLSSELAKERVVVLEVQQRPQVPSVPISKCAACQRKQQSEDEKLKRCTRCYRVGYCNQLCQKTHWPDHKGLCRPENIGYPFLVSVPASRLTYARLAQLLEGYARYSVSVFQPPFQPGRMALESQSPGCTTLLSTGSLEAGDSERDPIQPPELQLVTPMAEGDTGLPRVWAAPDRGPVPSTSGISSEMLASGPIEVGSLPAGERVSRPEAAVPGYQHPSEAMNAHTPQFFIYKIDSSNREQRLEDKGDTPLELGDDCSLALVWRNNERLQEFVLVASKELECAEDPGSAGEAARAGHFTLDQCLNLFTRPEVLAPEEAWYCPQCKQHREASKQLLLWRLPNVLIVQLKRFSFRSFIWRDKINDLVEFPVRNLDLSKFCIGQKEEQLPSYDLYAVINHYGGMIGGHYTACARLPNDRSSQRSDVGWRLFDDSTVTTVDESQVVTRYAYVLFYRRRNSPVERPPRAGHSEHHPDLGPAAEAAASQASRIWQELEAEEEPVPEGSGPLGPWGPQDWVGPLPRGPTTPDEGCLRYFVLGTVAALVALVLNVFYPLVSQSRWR
Summed up:
(§1)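 HEK293T lysate, 495 µg per sample in Tris/CHAPS/IGEPAL buffer with protease inhibitors, was treated in triplicate with fragment at 200 µM or vehicle for 3 h and then with Biotin-Ahx-Ub-VS at 0.5 µM final for 1 h. Labelled DUBs were NeutrAvidin-enriched, digested with LysC and trypsin, and run by diaPASEF LC-MS/MS. Spectronaut label-free quantities were global-median-normalised, and values are average log2 fragment/vehicle ratios by unpaired t-test on proteins with ≥2 unique peptides.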

A further assay concerns the target T2, USP22 (UniProt Q9UPT9).
T2 sequence (whole entry): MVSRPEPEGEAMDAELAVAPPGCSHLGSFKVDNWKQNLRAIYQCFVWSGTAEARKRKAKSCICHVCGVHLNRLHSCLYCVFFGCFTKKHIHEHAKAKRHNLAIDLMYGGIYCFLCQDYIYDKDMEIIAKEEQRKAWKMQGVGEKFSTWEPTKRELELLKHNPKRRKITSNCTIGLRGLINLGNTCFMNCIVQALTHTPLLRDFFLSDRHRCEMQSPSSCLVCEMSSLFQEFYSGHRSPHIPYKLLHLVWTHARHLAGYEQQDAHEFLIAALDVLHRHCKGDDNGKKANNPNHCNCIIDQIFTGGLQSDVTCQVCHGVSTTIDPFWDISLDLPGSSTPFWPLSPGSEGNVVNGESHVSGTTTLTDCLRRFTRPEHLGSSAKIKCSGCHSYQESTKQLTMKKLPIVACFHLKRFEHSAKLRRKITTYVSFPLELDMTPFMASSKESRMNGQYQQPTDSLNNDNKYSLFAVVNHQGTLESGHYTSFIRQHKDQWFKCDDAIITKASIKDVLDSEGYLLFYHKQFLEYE
Summed up: as §1

The target of a further assay is USP24 (UniProt Q9UPU5). Summed up: as §1
In a further assay the target is T3, USP25 (UniProt Q9UHP3).
T3 sequence (whole entry): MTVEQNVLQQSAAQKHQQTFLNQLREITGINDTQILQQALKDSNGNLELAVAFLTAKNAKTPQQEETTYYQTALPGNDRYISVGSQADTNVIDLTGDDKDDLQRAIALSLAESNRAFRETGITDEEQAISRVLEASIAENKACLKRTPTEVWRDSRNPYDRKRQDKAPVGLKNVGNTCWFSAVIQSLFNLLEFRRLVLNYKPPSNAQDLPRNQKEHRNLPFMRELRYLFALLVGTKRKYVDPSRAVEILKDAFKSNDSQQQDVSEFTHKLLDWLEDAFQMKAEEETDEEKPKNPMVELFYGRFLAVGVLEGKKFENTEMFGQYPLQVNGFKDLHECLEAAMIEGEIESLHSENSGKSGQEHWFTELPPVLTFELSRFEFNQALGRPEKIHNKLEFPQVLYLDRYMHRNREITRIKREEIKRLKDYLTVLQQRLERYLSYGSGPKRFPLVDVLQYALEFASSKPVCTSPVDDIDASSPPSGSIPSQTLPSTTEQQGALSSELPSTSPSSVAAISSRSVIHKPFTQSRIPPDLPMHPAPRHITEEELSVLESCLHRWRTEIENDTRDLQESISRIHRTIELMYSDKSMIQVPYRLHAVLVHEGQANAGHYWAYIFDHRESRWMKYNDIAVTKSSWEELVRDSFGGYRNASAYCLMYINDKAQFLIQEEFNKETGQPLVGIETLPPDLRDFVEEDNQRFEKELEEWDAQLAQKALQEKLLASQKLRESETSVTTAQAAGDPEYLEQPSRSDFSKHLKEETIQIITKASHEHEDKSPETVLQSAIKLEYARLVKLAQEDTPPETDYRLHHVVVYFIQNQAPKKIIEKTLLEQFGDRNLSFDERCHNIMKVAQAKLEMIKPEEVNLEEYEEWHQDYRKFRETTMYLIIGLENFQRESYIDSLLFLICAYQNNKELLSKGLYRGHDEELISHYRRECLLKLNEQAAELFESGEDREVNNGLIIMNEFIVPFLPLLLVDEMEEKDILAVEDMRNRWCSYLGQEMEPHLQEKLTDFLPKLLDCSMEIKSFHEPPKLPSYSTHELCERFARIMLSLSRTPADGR
Summed up: as §1

A further assay concerns the target T4, USP28 (UniProt Q96RU2).
T4 sequence (whole entry): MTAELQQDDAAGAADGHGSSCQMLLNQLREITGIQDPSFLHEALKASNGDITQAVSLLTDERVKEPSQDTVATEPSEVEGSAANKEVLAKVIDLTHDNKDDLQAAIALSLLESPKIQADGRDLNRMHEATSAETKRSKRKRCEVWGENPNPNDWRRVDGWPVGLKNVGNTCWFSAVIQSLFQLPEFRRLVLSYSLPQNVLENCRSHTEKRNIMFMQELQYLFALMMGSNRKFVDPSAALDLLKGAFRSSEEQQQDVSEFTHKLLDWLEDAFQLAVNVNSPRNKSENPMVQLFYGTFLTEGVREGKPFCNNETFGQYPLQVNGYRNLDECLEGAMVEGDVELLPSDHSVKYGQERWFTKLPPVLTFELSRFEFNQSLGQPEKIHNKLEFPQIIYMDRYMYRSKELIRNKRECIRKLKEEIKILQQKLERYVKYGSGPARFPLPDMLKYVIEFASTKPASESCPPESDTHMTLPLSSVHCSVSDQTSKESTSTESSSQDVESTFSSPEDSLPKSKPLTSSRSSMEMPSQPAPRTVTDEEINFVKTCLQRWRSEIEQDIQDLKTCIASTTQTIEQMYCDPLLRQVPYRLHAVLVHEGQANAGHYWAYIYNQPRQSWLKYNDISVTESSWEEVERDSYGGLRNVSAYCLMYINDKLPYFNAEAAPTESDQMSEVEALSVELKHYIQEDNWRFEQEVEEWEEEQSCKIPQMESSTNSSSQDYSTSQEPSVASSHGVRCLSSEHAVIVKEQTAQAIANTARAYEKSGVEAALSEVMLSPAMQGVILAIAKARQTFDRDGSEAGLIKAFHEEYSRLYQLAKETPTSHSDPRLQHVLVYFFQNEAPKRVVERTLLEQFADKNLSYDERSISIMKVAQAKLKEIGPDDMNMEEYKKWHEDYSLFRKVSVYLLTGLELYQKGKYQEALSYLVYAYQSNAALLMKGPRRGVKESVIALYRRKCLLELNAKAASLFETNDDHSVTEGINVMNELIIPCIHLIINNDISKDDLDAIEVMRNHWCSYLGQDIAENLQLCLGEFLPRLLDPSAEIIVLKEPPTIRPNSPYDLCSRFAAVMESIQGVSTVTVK
A digest of the protocol:
as §1

Sequence of USP24 (Q9UPU5 whole entry): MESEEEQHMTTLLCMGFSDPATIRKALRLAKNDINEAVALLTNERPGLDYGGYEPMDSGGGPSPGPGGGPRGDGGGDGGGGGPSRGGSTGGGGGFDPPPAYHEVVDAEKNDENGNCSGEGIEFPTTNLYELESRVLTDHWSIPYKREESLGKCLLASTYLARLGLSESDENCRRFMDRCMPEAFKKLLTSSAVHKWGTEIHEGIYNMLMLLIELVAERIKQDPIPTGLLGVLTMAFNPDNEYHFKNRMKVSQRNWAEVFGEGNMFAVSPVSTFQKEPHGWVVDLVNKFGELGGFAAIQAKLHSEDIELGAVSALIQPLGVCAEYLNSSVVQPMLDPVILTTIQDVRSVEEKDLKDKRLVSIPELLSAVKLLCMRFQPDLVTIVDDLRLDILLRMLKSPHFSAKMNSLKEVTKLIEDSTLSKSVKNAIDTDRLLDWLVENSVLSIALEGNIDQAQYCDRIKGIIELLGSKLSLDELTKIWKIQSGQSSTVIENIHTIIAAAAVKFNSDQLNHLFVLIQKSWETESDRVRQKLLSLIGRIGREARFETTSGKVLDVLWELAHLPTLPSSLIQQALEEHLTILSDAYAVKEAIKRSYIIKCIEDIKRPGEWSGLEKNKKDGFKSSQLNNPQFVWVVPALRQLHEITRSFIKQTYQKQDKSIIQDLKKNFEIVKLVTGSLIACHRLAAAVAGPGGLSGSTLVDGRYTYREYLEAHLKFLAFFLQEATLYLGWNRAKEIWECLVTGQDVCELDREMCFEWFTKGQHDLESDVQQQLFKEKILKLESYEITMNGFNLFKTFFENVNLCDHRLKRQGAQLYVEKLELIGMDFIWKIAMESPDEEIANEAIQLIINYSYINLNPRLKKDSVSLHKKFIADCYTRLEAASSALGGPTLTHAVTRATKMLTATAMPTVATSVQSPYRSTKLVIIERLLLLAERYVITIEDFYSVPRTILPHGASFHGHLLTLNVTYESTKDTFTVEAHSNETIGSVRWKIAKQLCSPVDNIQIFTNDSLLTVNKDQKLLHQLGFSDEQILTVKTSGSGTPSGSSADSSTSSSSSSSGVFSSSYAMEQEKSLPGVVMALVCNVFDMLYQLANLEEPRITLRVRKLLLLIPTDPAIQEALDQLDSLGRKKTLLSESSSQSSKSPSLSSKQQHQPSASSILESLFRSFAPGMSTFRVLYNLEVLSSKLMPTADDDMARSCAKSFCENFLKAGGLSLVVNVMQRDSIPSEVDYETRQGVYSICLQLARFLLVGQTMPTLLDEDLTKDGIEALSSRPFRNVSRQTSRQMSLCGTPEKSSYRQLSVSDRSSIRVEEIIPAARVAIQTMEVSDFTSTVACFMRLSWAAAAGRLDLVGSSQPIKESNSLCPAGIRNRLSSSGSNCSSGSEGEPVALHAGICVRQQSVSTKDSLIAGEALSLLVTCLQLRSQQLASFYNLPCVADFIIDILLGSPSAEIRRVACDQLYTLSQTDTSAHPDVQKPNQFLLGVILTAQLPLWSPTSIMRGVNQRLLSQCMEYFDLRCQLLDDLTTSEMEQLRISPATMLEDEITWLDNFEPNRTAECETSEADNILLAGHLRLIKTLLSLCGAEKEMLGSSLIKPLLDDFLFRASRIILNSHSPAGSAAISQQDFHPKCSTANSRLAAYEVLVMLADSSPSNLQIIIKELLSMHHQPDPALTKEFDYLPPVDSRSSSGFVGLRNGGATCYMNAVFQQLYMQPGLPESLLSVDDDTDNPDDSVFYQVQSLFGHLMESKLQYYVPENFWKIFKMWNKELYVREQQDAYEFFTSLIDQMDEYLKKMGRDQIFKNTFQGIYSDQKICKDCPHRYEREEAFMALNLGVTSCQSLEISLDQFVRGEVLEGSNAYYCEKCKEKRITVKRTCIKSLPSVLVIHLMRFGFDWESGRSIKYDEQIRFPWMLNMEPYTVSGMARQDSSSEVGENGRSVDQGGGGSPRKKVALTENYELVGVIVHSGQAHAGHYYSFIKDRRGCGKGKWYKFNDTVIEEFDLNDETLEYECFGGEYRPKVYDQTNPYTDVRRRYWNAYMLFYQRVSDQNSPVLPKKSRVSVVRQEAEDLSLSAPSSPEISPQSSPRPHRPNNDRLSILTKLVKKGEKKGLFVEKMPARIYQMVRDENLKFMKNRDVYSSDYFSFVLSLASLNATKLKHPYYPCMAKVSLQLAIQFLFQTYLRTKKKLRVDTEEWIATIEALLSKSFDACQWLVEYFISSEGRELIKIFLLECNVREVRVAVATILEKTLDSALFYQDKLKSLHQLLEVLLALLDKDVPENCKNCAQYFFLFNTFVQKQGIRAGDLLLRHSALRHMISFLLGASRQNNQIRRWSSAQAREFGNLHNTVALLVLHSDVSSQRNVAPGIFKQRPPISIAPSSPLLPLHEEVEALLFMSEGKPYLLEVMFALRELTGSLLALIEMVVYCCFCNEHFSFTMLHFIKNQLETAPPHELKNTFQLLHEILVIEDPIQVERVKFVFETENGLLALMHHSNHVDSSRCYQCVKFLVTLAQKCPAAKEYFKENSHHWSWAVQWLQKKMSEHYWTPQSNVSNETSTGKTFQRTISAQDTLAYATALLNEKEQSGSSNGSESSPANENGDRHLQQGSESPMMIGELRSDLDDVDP

For `CC(=O)Nc1ccc(NC(=O)CCl)cc1`, the “log2 ratio of Biotin-Ahx-Ub-VS probe labelling” value with USP19 was -0.179; with USP22, -0.0522; with USP24 it was -0.314; in the assay with USP25, -1.33 (active); with USP28, -0.938.
